# Experimental data reported in PubChem BioAssay.
# Several values for one entry are separate records, joined by “and”; a condition that tells them apart may be missing. Equal values may be shown once. Inconclusive results are not listed. For part of these data: Results with a measured potency or affinity are listed apart. Activity calls are given as the source filed them. Unless noted, the rule behind the calls is not given here.
# Legend:
# [1] = antimalarial activity against Dd2 strain (AID 2302;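 active = growth inhibition above 50% at the single 2 µM test dose, taken to imply half-maximal potency below 2 µM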;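 note: 0% = DMSO untreated growth and 100% = chloroquine plus artemisinin killed control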); conditions: P. falciparum Dd2 in RBCs, LDH growth readout, 72 h; at 2 µM; stronger effect = higher value
# [2] = HepG2 cytotoxicity, primary screen, cytotoxicity control for P. falciparum antimalarial project, cell-based, ATP luminescence (AID 2303;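 active = inhibition above 50%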;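 note: 0% = DMSO wells and 100% = digitonin-killed cells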); conditions: HepG2 viability, 24-48 h, at 10 µM, stronger effect = higher value
# [3] = target: L-lactate dehydrogenase (Plasmodium falciparum (isolate CDC / Honduras)) (UniProt Q27743); test: PfLDH activity inhibition – cell lysate, 3D7 strain, counter-screen for P. falciparum growth inhibition project (AID 2304);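 note: 0% = vehicle and 100% = reference inhibitor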; conditions: P. falciparum 3D7 crude extract, LDH APAD/NBT absorbance; at 2 µM; stronger effect = higher value
# [4] = inhibition of 3D7 malaria parasite growth – strain 3D7 (AID 2306);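 note: 0% = DMSO wells and 100% = chloroquine plus artemisinin control wells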; conditions: P. falciparum 3D7 erythrocytic growth, LDH absorbance, 72 h; at 2 µM; stronger effect = higher value
# [5] = target: Calcium-dependent protein kinase 1 (Plasmodium falciparum (isolate 3D7)) (UniProt P62344); test: PfCDPK1 kinase inhibitors, biochemical, TCAMS library (AID 1159585; cut-off not given, nearly all actives have IC50 up to about 0.98 µM;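 note: inhibitors leave more ATP so luminescence rises with inhibition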); conditions: recombinant PfCDPK1, Kinase-Glo ATP depletion luminescence
# [6] = target: Plasmodium falciparum protein kinase 6 (PK6, PF3D7_1337100) (UniProt Q8IDW1); test: PfPK6 kinase inhibitors, biochemical, TCAMS library (AID 1159586); conditions: recombinant PfPK6, Kinase-Glo ATP depletion luminescence
# [7] = target: Protein kinase 7 (PK7), Plasmodium falciparum 3D7 (PF3D7_0213400) (UniProt Q7YTF7); test: inhibition of Plasmodium PK7 catalytic activity – biochemical, TCAMS antimalarial set, Kinase-Glo luminescence (AID 1159587); conditions: recombinant PfPK7, Kinase-Glo ATP depletion luminescence
# [8] = target: Calcium-dependent protein kinase 4 (Plasmodium falciparum (isolate 3D7)) (UniProt Q8IBS5); test: PfCDPK4 kinase inhibitors, biochemical, TCAMS library (AID 1159588; cut-off not given, nearly all actives have IC50 up to about 0.91 µM); conditions: recombinant PfCDPK4, Kinase-Glo ATP depletion luminescence
# [9] = liver-stage malaria parasite growth inhibition, primary screen, cell-based, HepG2, luciferase luminescence, HepG2 viability (AID 624349; in the data active = parasite load remaining mostly below about 12%, no sharp cut-off; inactive = mostly above about 10%;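 note: 100% = mean of DMSO negative control wells on the same plate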); conditions: P. berghei liver stage in HepG2, luciferase luminescence, concentration not given here; parasite load remaining: stronger effect = lower value; viability: measured here: HepG2 viability without parasites
# [10] = test system: Aerobactin synthetase IucA (Klebsiella pneumoniae); test: IucA aerobactin synthetase inhibitors, biochemical, Tocris library, absorbance (AID 1345561); conditions: purified IucA enzyme assay, absorbance (OD) read-out; stronger effect = lower value;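 tested at 8 µM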;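 note: 100% = enzyme without compound and 0% = no enzyme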
# [11] = sensitizers of A549 cells to miR-34 induction, primary screen, imaging, A549 dox-inducible miR-34, nuclei and caspase counts (AID 1347080;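 active = compounds whose cell count with miR-34 switched on is under 0.7 times the count with it off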); conditions: A549 miR-34 inducible, Hoechst nuclei count, 48 h
# [12] = survival rescue of mitochondrial mutant cells in low glucose, primary screen, MELAS cybrids, Rieske KO mouse fibroblasts, CellTiter-Glo (AID 1508586;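 active = mean z-score across replicates of 1.96 or higher in either the MELAS or the Rieske mutant cell line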;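 note: z relative to plate mean and SD of compound and empty wells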)
# [13] = viability rescue of complex I mutant cybrids, primary screen, cell-based, galactose medium, ATP luminescence (AID 1645843;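 active = z-score of at least 1.8 in each of two replicates, scored against plate mean and spread of sample wells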;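 note: positive z means more ATP and so rescue of galactose-driven cybrid death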); conditions: complex I mutant cybrid cells, 72 h, stronger effect = higher value
# [14] = circadian clock period modulators, cell-based, LOPAC library, luminescence reporter (AID 2774); conditions: circadian reporter cells, at 7 µM, actives lie on both sides;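 note: values are relative to mean of DMSO wells on each plate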
# [15] = test system: Hepatitis C virus NS3 helicase; test: HCV NS3 helicase inhibitors, primary screen, biochemical, fluorescence polarization, LOPAC1280 library (AID 687035; in the data active = inhibition above about 37%); conditions: Purified HCV NS3 helicase, Cy5-dT15 ssDNA binding fluorescence polarization; stronger effect = higher value; concentration not given here
# [16] = Cy5 fluorescence quenching or enhancement artefacts, artefact control for HCV NS3 helicase inhibitor project, biochemical, LOPAC1280 (AID 687037); conditions: Cy5-DNA-NS3h complex fluorescence interference counterscreen
# [17] = growth inhibition of DIPG glioma cells, dose response, cell-based, SU-DIPG-XIII, MIPE4.0, CellTiter-Glo, qHTS (AID 1347061; cut-off not given, nearly all actives have AC50 up to about 37 µM;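 note: cells exposed to compound for 48 hours before readout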); conditions: SU-DIPG-XIII viability, CellTiter-Glo ATP luminescence
# [18] = growth inhibition of DIPG glioma cells, dose response, cell-based, JHH-DIPG-1, MIPE4.0, CellTiter-Glo, qHTS (AID 1347062; cut-off not given, nearly all actives have AC50 up to about 27 µM); conditions: JHH-DIPG-1 viability, CellTiter-Glo ATP luminescence
# [19] = stronger effect = lower value, cell number ratio, induced over uninduced
# [20] = measured here: relative caspase fold change +Dox/-Dox
# [21] = measured here: total cells with miR-34 induction, stronger effect = lower value
# [22] = measured here: total cells without miR-34 induction
# [23] = MELAS cybrid survival, CellTiter-Glo 48 h, stronger effect = higher value
# [24] = Rieske KO mouse fibroblast survival, CellTiter-Glo 72 h
# Chain of Calcium-dependent protein kinase 1 (Plasmodium falciparum (isolate 3D7)) (P62344 whole entry, looked up): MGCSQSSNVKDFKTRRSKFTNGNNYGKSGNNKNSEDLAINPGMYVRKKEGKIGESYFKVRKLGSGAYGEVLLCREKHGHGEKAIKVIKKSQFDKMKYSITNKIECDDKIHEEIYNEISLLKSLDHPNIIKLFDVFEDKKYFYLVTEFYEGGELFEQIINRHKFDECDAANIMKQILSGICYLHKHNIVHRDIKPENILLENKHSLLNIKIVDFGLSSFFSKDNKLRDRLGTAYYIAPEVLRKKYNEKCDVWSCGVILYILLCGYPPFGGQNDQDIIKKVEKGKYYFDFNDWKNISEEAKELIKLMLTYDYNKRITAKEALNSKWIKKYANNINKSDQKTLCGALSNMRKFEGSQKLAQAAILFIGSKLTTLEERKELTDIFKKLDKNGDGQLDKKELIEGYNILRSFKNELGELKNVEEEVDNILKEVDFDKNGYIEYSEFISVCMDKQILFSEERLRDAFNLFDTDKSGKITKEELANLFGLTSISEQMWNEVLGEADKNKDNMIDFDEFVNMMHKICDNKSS
# Chain of Calcium-dependent protein kinase 4 (Plasmodium falciparum (isolate 3D7)) (Q8IBS5 whole entry, looked up): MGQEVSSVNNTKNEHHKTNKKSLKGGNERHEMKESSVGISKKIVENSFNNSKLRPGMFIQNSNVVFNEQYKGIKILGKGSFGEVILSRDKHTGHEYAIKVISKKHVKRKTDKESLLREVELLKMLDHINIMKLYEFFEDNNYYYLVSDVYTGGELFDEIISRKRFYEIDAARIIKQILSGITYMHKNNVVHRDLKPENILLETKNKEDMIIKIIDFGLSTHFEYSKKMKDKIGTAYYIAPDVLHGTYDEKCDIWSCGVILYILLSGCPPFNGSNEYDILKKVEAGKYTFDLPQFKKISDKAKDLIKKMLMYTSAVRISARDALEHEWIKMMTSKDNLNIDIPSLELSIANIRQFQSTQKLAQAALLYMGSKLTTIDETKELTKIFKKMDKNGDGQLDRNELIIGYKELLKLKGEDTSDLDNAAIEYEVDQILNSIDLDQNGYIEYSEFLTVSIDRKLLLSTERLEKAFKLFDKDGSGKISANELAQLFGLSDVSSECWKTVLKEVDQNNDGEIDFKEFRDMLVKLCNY
# Chain of Plasmodium falciparum protein kinase 6 (PK6, PF3D7_1337100) (Q8IDW1 1-305): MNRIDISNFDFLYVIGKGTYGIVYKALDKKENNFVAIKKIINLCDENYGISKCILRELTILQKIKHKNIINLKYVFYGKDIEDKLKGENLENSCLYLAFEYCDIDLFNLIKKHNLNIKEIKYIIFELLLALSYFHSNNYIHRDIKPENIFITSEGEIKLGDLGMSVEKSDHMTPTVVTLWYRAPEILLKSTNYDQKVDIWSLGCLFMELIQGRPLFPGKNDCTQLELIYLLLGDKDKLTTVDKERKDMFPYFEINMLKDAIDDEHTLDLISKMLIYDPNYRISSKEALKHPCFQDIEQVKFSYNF
# Chain of Protein kinase 7 (PK7), Plasmodium falciparum 3D7 (PF3D7_0213400) (Q7YTF7 1-343): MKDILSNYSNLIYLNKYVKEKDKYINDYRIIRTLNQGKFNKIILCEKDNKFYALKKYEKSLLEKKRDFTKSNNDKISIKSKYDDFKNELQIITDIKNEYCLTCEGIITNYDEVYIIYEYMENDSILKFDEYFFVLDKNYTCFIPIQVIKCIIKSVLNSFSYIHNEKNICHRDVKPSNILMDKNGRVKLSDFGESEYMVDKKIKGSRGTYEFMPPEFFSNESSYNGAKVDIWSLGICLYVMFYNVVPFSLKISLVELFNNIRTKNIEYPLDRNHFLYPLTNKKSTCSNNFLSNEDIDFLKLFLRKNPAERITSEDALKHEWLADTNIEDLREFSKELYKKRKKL
# Chain of L-lactate dehydrogenase (Plasmodium falciparum (isolate CDC / Honduras)) (Q27743 whole entry, looked up): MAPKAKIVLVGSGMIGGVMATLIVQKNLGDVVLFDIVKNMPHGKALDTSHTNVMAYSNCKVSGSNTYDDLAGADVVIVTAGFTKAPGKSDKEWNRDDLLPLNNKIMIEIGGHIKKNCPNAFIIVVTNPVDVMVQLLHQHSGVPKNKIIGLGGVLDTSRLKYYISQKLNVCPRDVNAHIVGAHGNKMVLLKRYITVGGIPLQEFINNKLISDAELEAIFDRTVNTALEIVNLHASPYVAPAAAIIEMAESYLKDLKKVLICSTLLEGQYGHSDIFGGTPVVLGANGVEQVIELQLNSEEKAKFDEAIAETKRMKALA
structure (smiles),measurement,setting,value
CC(C)(C)CN1C(=O)C(c2ccccc2)(c2ccccc2)N=C1N,growth inhibition,[1],94% (active)
same,inhibition,[2],32% (inactive)
same,inhibition,[3],1% (inactive)
same,growth inhibition,[4],98% (active)
same,outcome,[5],inactive
same,outcome,[6],inactive
same,outcome,[7],inactive
same,outcome,[8],inactive
c1ccc(Oc2ccc(Nc3ccnc4cc(-c5ccc(CN6CCOCC6)o5)ccc34)cc2)nc1,growth inhibition,[1],73% (active)
same,inhibition,[2],5% (inactive)
same,inhibition,[3],0% (inactive)
same,growth inhibition,[4],92% (active)
same,outcome,[5],inactive
same,outcome,[6],inactive
same,outcome,[7],inactive
same,outcome,[8],inactive
COc1ccc(Cl)cc1NC(=O)Nc1cc(C)nc2ccccc12,growth inhibition,[1],99% (active)
same,inhibition,[2],10% (inactive)
same,inhibition,[3],-3% (inactive)
same,growth inhibition,[4],101% (active)
same,parasite load remaining,[9],55.8% (inactive)
same,viability,[9],153%
same,outcome,[5],inactive
same,outcome,[6],inactive
same,outcome,[7],inactive
same,outcome,[8],inactive
same,remaining activity,[10],102% (inactive)
same,fold change,[11]; [19],0.905 (inactive) and 1.03 (inactive)
same,fold change,[11]; [20],0.387 and 0.813
same,cell count,[11]; [21],6720 and 4040
same,cell count,[11]; [22],7420 and 3920
same,z-score,[12]; [23],-0.407 (inactive)
same,z-score,[12]; [24],0.602
same,z-score,[13],-0.645 (inactive)
COc1ccc(Cn2c(SCc3ccc(C)cc3)nc3cc(OC)c(OC)cc3c2=N)cc1Cl,growth inhibition,[1],7% (inactive)
same,inhibition,[2],50% (active)
same,inhibition,[3],5% (inactive)
same,growth inhibition,[4],92% (active)
same,outcome,[5],inactive
same,outcome,[6],inactive
same,outcome,[7],inactive
same,outcome,[8],inactive
OC(CN1CCN(c2cccc(Cl)c2)CC1)C(c1ccccc1)c1ccccc1 (stereo not drawn),growth inhibition,[1],4% (inactive)
same,inhibition,[2],-2% (inactive)
same,inhibition,[3],-2% (inactive)
same,growth inhibition,[4],85% (active)
same,period change,[14],-0.085 h (inactive)
same,inhibition,[15],-4% (inactive)
same,fluorescence ratio (interference),[16],0.9 (inactive)
same,outcome,[5],inactive
same,outcome,[6],inactive
same,outcome,[7],inactive
same,outcome,[8],inactive
same,remaining activity,[10],112% (inactive)
same,AC50,[17],23.5 µM (active)
same,outcome,[18],inactive
same,fold change,[11]; [19],0.897 (inactive) and 1 (inactive)
same,fold change,[11]; [20],0.676 and 0.73
same,cell count,[11]; [21],8580 and 6630
same,cell count,[11]; [22],9570 and 6630
same,z-score,[12]; [23],-0.304 (inactive)
same,z-score,[12]; [24],0.565
same,z-score,[13],-0.82 (inactive)
